# In the library only some 19% were active in any assay of this set; here they are far more common.
# IL-1B inflam inh – inflammasome signaling inhibition, IL-1 beta readout. THP-1 LPS/ATP IL-1B secretion, AlphaLISA, 16 h; hits give low values. activity change, % at 57.5 µM. 360,000 tested, 4.7% active; in the data active = activity change below about -50%; inconclusive = mostly about -30% to -49%; note: % is set by controls: 0 for no effect and ±100 for the full control effect
#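 THP-1 cells pretreated 1 hr with compounds (up to 57.5 uM final), then stimulated with LPS (250 ng/mL final) plus ATP (1.25 mM final); secreted IL-1B measured by AlphaLISA after 16 hr, decreased signal indicating inhibition.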
# TDP1 cell noCPT – qHTS for Inhibitors of human tyrosyl-DNA phosphodiesterase 1 (TDP1): qHTS in cells in absence of CPT | AID 686978, 2013 | DT40 Tdp1-/- hTDP1 cells, no CPT, ATP luminescence, 48 h | 420,000 tested, 15% active | Potency, µM (top dose mostly 46.2 µM), inactives show at the top dose activity change, negative = growth inhibition, hits mostly inhibitors; note: potency is the fitted concentration of half-maximal effect; % is set by controls: 0 for no effect and ±100 for the full control effect; nearly all actives have a fitted effect of over 55% in size
#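 Camptothecin absent (DMSO only). Human TDP1-complemented DT40 knockout cells, 400 cells/well, 37 °C for minimum 48 hr; ATP measured via CellTiter-Glo, 30 min dark incubation, luminescence.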
# SW480 rerep – inducers of DNA re-replication in SW480 colon cancer cells; SW480 DNA re-replication, Hoechst DNA content imaging, 48 h; Potency, µM (doses to about 46.1 µM), for inactives: at the top dose re-replication activation, most hits filed as activators; 340,000 tested, 1.8% active; AID 624297; note: potency is the fitted concentration of half-maximal effect; % of control where 0% means no effect; nearly all actives have a fitted effect of over 55% in size
#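 Image-based DNA-content assay: after two days of treatment, nuclei were labelled with the DNA dye Hoechst and imaged, and hits were compounds raising the count of nuclei showing high fluorescence intensity.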
# MCF10A rerep – DNA re-replication induction in MCF 10a cells | MCF 10A DNA re-replication, Hoechst nuclear intensity, 48 h | Potency, µM (series often up to 46.1 µM), without a hit: at the top dose activity, positive = re-replication, most hits filed as activators | 350,000 tested, 2.9% active; note: potency is the fitted concentration of half-maximal effect; % of control where 0% means no effect; nearly all actives have a fitted effect of over 50% in size
# DT40 TDP1 CPT – growth inhibition of DT40 Tdp1-/-;hTDP1 cells with camptothecin (screen for TDP1 inhibitors). AID 686979. chicken DT40 Tdp1-/-;hTDP1 cells + 20 nM CPT, ATP luminescence, 48 h. 420,000 tested, 12% active. Potency, µM (top dose mostly 46.2 µM), inactives show top-dose activity change, negative = growth inhibition, actives largely listed as inhibitors; note: potency is the fitted concentration of half-maximal effect; % is set by controls: 0 for no effect and ±100 for the full control effect; nearly all actives have a fitted effect of over 55% in size
#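 Cell growth measured by CellTiter-Glo luminescence after a minimum 48 h, 37 C compound exposure with 20 nM CPT in Tdp1-knockout DT40 cells stably expressing hTDP1, seeded 400/well; qHTS titration format.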
# BCR signal inh – chronic active BCR signaling inhibition | 340,000 tested, 0.05% active | Potency, µM (highest dose often 46.1 µM), inactives show at the highest dose activity change, negative = inhibition, actives largely listed as inhibitors | ABC-DLBCL IkBa-CBG/CBR reporter, luminescence ratio, 4 h; active = well fitted inhibition curve with a large enough effect in the signal ratio, with a control signal flat, not every such curve was filed as active; inconclusive = small, poorly fitted or top-dose-only effect, or effect the other way, or a change in a side signal; the % refers to the signal ratio;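 note: potency is the fitted concentration of half-maximal effect; plate controls were basal doxycycline-induced cells for no effect and cells given 10 µM MG132 for full effect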
#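 Compounds up to 46 uM were incubated four hours with TMD8 cells whose green CBG68 luciferase is fused to IkappaBalpha; red CBR luminescence normalised the signal, and concentration-effect curves were fitted to fusion, red and ratio data.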
# * marks the source's active call; other numbers are inactive results; ? = inconclusive; / = not tested or not shown; ! = a repeat was not active; [ ] = dose if it differs, or a comment. Unless noted, calls come from the whole dose curve; as a rule, active = well fitted curve in the direction sought with a large enough effect; inconclusive = small, poorly fitted or top-dose-only effect, or another doubt; inactive = no such curve, though single readings can be large; an effect the other way counts as inactive or inconclusive.
SMILES,IL-1B inflam inh,TDP1 cell noCPT,SW480 rerep,MCF10A rerep,DT40 TDP1 CPT,BCR signal inh
COCCn1c(SCC(=O)c2cc(C)n(C)c2C)nc2ccccc2c1=O,?,13µM*,-10%,-6%,?,2%
Cc1ccc(NC(=O)c2c(NC(=O)Cc3ccccc3)sc3c2CCC3)cc1,/,?,/,/,-1%,/
Cc1nc(NCc2cnn(C)c2)sc1-c1ccn(-c2cccc(F)c2)n1,/,-24%,/,/,22%[9.04 µM],/
N#Cc1cccc(NC(=O)c2cc(C3CCCCN3S(=O)(=O)c3ccccc3)on2)c1 (configuration not stated),9,16µM*,/,/,?,/
CCCCCCCCN1C(=O)[C@H](CC(=O)N2CCSCC2)C[C@@]2(C(=O)OCC)CCCC=C12,?,21µM*,/,/,21µM*,/
COc1cc(S(=O)(=O)O)c(C)cc1N=Nc1c(O)ccc2cc(S(=O)(=O)O)ccc12,/,?,/,/,0%,/
Cc1cc2c(=O)n(Cc3ccco3)c(SCC(=O)NCc3ccco3)nc2s1,-1,-21%,-5%,-1%,-22%,8%
COc1ccc(OC)c(NC(=O)N2CCC3(CC2)Oc2ccccc2C(=O)N3Cc2ccccc2F)c1,/,15µM*,/,/,?,/
O=C(Nc1ccc(Cl)cc1F)c1ccc(COc2c(F)c(F)c(F)c(F)c2F)o1,7,-17%,1%,6%,-1%,?
C=CCN(Cc1cccc(OC)c1OC)C(=O)Oc1ccccc1,-11,1%,-7%,12%,?,-1%
Cc1ncoc1C(=O)N1CCCC(N2CCN(c3ccccc3F)CC2)C1 (configuration not stated),34,14%,12%,-2%,-3%,1%
COc1cc(-c2nnc(Sc3ccc(C(F)(F)F)cc3[N+](=O)[O-])o2)cc(OC)c1OC,?,23µM*,?,18µM*,21µM*,8%
COc1ccc(C(=O)N2CCN(c3nc4ccccc4o3)CC2)cc1OC,17,21µM*,0%,0%,16µM*,3%
CC(C)c1ccc(NC(=O)C2(C)Cc3c(-c4ccccc4)ccnc3O2)cc1 (configuration not stated),-6,?,/,/,18µM*,/
CCC1S/C(=N/N=C/c2ccco2)N(Cc2ccc(F)cc2)C1=O (configuration not stated),7,?,1%,9%,?,11%
CC(C)(C)NC(=O)c1ccc(COc2ccc(Cl)cc2Cl)o1,-69*,?,6%,?,6%,-18%
Cc1ccc2nc(Cl)c(C3CC(c4cccs4)=NN3C(=O)CCC(=O)O)cc2c1 (configuration not stated),0,5.2µM*,4%,14%,-1%,-11%
O=C(CCNC(=O)c1ccc(Br)cc1)NNC(=O)c1ccccc1O,48,23µM*,?,?,?,?
N#CCOc1coc(CN2CCN(c3ccccc3)CC2)cc1=O,-5,0%,15%,-1%,-3%,-5%
CC(=O)Nc1ccc(N2C(C(C)=O)=NN(c3ccccc3)C2c2cccs2)cc1 (configuration not stated),-2,?,4%,?,?,?
O=C(Cn1c(=O)oc2cc(S(=O)(=O)N3CCCCC3)ccc21)NCc1ccc(Cl)cc1,/,7.3µM*,/,/,9.2µM*,/
CCCc1nc2ccc(C(=O)OC)cn2c1Cc1ccccc1C(F)(F)F,15,16µM*,/,/,?,/
CCc1ncc(CN2CCCC(C(=O)Nc3ccc(-c4cscn4)cc3)C2)cn1 (configuration not stated),5,14%,16%,0%,-6%,?
O=C(c1ccco1)N1CCN(c2nc(C3CC3)nc3sc4c(c23)CCCC4)CC1,0,?,-2%,-5%,26µM*,?
O=[N+]([O-])c1cc(Cl)ccc1N1CCN(c2cccc(C(F)(F)F)c2)CC1,?,9.2µM*,1%,?,?,7%
SMILES,IL-1B inflam inh,TDP1 cell noCPT,SW480 rerep,MCF10A rerep,DT40 TDP1 CPT,BCR signal inh
Cc1cc(C)n(CC(O)Cn2c3ccccc3c3ccccc32)c(=O)n1 (configuration not stated),?,?,?,19%,-29%,?
Cc1ccc(C)c(Cn2c3ccccc3c3cnn(CC(=O)NCC(C)c4ccccc4)c(=O)c32)c1 (configuration not stated),/,23µM*,/,/,13µM*,/
Cc1cc(C)c(C)c(S(=O)(=O)N2CCC(C(=O)N(C)Cc3nc4ccccc4c(=O)[nH]3)CC2)c1C,-11,?,9%,24%,?,/
CC1=NN(C(=O)c2ccccc2F)C(O)(c2ccc(Cl)cc2)C1 (configuration not stated),-11,?,-7%,?,?,?
Cc1ccc(-c2nc3ncccn3c2NC2CCCC2)o1,3,?,-3%,-1%,-8%,14%
Cc1cc(C)c(S(=O)(=O)c2cccc(Cl)c2)c(=O)[nH]1,7,-7%,0%,-2%,3%,0%
Cc1ccc2c(c1)C(c1ccc(F)cc1)N(C(=O)COc1ccc(Cl)cc1Cl)CC(=O)N2 (configuration not stated),/,?,/,/,21µM*,/
